Hits are enriched below; roughly 0.99% of the tested compounds scored in any of these assays.
TRPV1 PAM: potentiators of human vanilloid receptor 1 (TRPV1). Q8NER1. TRPV1-expressing cells, Fluo-8 calcium influx, capsaicin EC20 potentiation. potentiation, % at 8.33 µM. actives 0.02% (n = 320,000). AID 540277; in the data active = potentiation above about 80%; inconclusive = between about 30% and that limit; note: 0% is about no effect
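Fluo-8 calcium influx in TRPV1-expressing cells, kinetic read (ex 480/em 520 nm). Compound added and read 3 min for agonist activity, followed by capsaicin at EC20 final and 2 min further read for enhancement.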
TRPML1 inh: inhibitors of human TRPML1 channel; activity change, negative = inhibition, % (concentration not given with the values); TRPML1-inducible cells, Ca2+ dye fluorescence, FDSS; active compounds read low; inhibition of EC80 agonist-evoked calcium signal; Q9GZU1; actives 0.02% (n = 390,000); in the data active = activity change below about -50%; inconclusive = between about -30% and that limit;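 note: stimulus is agonist 54-4 at its EC80 concentration; % is set by controls: 0 for no effect and ±100 for the full control effect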
Target sequence (Q9GZU1 whole entry, looked up): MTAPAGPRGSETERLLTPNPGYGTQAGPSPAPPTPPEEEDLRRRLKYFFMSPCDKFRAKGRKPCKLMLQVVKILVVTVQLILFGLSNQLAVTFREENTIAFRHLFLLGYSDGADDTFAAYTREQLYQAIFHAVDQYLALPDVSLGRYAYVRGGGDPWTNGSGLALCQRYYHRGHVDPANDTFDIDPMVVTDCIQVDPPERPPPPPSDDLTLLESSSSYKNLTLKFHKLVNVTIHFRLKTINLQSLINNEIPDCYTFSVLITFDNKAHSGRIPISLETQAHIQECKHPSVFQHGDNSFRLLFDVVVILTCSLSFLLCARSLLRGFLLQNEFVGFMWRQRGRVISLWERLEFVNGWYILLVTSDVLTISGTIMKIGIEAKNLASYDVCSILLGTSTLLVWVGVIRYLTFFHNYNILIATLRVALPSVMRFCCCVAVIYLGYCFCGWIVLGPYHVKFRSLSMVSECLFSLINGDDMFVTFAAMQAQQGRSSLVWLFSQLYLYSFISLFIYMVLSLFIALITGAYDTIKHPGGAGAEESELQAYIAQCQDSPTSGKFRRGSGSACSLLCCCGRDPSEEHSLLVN
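Tet-induced TRPML1-DL cells loaded with Ca8 no-wash calcium dye were read kinetically on FDSS. Compound addition was followed by EC80 agonist 54-4 (4 uM final); inhibition was read over 110 s.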
TRHR agonist-1: activates the human TRH receptor; P34981; TRHR cells, calcium flux fluo-8, FDSS agonist mode; activation, % at 2 µM; actives 0.18% (n = 360,000); in the data active = activation above about 30%; note: 0% is about no effect
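Steps: seed TRHR cells overnight; add fluo-8 no-wash Ca dye, RT 30 min–1.5 h; record 10 s baseline; pin-transfer compounds; monitor fluorescence 1 cycle/s for the agonist window. Calcium increases flag candidate agonists.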
TRPV1 ag: activates the human vanilloid receptor TRPV1; TRPV1-expressing cells, Fluo-8 calcium influx, agonist mode; activation, % at 8.33 µM; actives 0.19% (n = 320,000); in the data active = activation above about 80%; inconclusive = between about 30% and that limit; note: 0% is about no effect
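TRPV1-expressing cells were cultured overnight at 35.5C and loaded with Fluo-8 calcium dye for 40 to 90 min at room temperature. After a 10 s baseline, compound was added and calcium influx was read kinetically for 3 min (ex 480/em 520 nm).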
TRPML1 agonist: activates the human TRPML1 channel; activation, % (concentration not given with the values); AID 624414; Q9GZU1; TRPML1-expressing cells, Ca2+ dye fluorescence, FDSS; actives 0.12% (n = 410,000); in the data active = activation above about 50%; inconclusive = mostly about 30% to 49%; note: 0% is about no effect
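TRPML1-DL cells, Tet-induced overnight (~16 h, 37 degrees C), loaded 45-90 min at room temperature with Ca8 no-wash calcium dye plus quencher. FDSS fluorescence: 10 s baseline, compound pin-transfer, 110 s agonist read, then EC80 54-4 (4uM final) and 110 s antagonist read.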
TRHR enhancer-1: allosterically enhances the human TRH receptor. TRHR cells, fluo-8 calcium fluorescence, EC20 TRH enhancement. enhancement, % at 2 µM. actives 0.66% (n = 360,000). AID 493056; in the data active = enhancement above about 30%; note: 0% is about no effect
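Enhancer read-out: after compound pinning and an initial kinetic agonist-mode read, an EC20 of TRH (10 nM final) was injected and fluo-8 calcium signal (Ex 480/Em 530) followed at 1 s/cycle for 100 cycles in TRHR-expressing cells.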
TRHR enhancer-2: human TRH receptor allosteric enhancement confirmation. shares compounds with TRHR enhancer-1. TRH receptor cell assay, enhancer confirmation qHTS. activity change, negative = inhibition, % at 46.1 µM. 970 tested, under 10 active. AID 493076;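 note: compound effect scored on response to added TRH at EC20 of 10 nM; 0% is about no effect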
TRHR agonist-2: human TRH receptor agonism confirmation; shares compounds with TRHR enhancer-1; TRHR-expressing cells, agonist activation read-out; Potency, µM (doses to about 46.1 µM), inactives show at the top dose activation, hits mostly activators; actives 8% (n = 970); note: potency is the fitted concentration of half-maximal effect; 0% is about no effect; nearly all actives have a fitted effect of over 75% in size
* = called active by the depositor; ? = inconclusive; . = no result given. Unless noted, calls come from the whole dose curve; as a rule, active = well fitted curve in the direction sought with a large enough effect; inconclusive = small, poorly fitted or top-dose-only effect, or another doubt; inactive = no such curve, though single readings can be large; an effect the other way counts as inactive or inconclusive.

SMILES	TRPV1 PAM	TRPML1 inh	TRHR agonist-1	TRPV1 ag	TRPML1 agonist	TRHR enhancer-1	TRHR enhancer-2	TRHR agonist-2
COC(=O)NNC(=O)C12CC3CC(CC(C3)C1)C2	10	-5	0	-11	0	23	.	.
Cc1nn2c(=O)cc(COC(=O)c3cccc(NC(=O)c4ccc(C(C)(C)C)cc4)c3)nc2s1	.	-5	1	.	2	1	.	.
O=C(NCCOc1ccccc1)C1CCC(=O)N(C2CCCCCC2)C1 (configuration not stated)	7	8	0	6	0	58*	4	-1%
Cc1c(C(=O)N/N=C/c2cccnc2)sc(=S)n1C	7	4	0	2	0	1	.	.
C=CCC1NS(=O)(=O)OC(COC)C1C (configuration not stated)	-1	25	0	0	0	0	.	.
C=C(C)c1cccc(C(C)(C)NC(=O)Nc2cc(C)ccn2)c1	-7	7	0	23	0	46*	-12	-1%
CCn1cc(C(=O)N2CCN(c3ccc([N+](=O)[O-])cc3)CC2)c(=O)c2ccc(C)nc21	17	28	-1	-1	-1	46*	16	1%
CCOC(=O)C1CCCN(c2nc3ccccc3nc2C(C#N)C(=O)OC(C)C)C1 (configuration not stated)	-41	-23	42*	?	2	-7	1	?
Cc1ccc(NC(=O)CCN2C(=O)c3ccccc3C2=O)cc1	16	-21	0	5	0	-8	.	.
O=S(=O)(NCc1ccccc1F)NCc1ccccc1F	2	-7	-1	1	0	58*	-6	0%
CCOC(=O)c1cc(-c2csc(-c3ccc(C(C)(C)C)cc3)n2)on1	.	4	0	.	2	44*	7	2%
O=C1/C(=C\c2ccc(O)cc2)SC(=S)N1c1cccnc1	-7	3	36*	5	22	-2	-6	?
CC(=O)c1ccccc1OCCOc1ncnc2sccc12	-2	16	1	-3	-1	60*	1	7%
Cc1cccc(C(=O)OCc2cc3ccccc3[nH]c2=O)c1	-32	1	0	3	3	0	.	.
O=C(c1cc(-c2ccccc2Cl)nc2ccccc12)N1CCC1	-23	-1	-1	?	-1	5	.	.
COc1ccccc1N/C=C/c1onc(C)c1[N+](=O)[O-]	-12	7	47*	?	0	0	4	?
Cc1ccc(C(=O)NCCc2nnc3ccc(SCC(=O)N4CCCC4)nn23)cc1	-1	-12	1	0	0	-3	.	.
CCCCn1nnnc1SCC(=O)Nc1ccc(N(C)C)cc1	?	-1	0	-4	1	54*	-2	1%
C[C@@H](C(=O)N1CCNCC1)n1cc(CCCN=C(N)N)nn1	-10	-3	0	-3	0	64*	-2	-1%
CCCCn1c(O)c(/C=C2\C=NN=C2c2ccccc2)sc1=S	-6	-2	2	8	2	3	.	.
COc1cccc(NC(=S)N(Cc2ccccn2)Cc2ccccc2Cl)c1	-4	54	0	11	3	43*	-5	2%
O=C(NC1CCCCCC1)c1cc2c(Cl)nc3ccccc3c2s1	.	19	0	.	-1	0	.	.
Nc1cccc(S(=O)(=O)N2CCOCC2)c1	.	.	.	.	-1	.	.	.
COc1ccc(OC)c(C(=O)COC(=O)C(CCSC)NC(=O)COc2ccccc2)c1 (configuration not stated)	14	19	2	9	6	-3	.	.
CC1CCCC(C)N1C(=O)CN1C(=O)NC2(CCOc3ccccc32)C1=O (configuration not stated)	28	-3	0	-2	1	45*	5	8%
SMILES	TRPV1 PAM	TRPML1 inh	TRHR agonist-1	TRPV1 ag	TRPML1 agonist	TRHR enhancer-1	TRHR enhancer-2	TRHR agonist-2
O=C(NCc1ccc2c(c1)OCO2)c1cccc(S(=O)(=O)N2CCCCC2)c1	-7	31	44*	?	1	-17	-9	2%
CN(CCc1cnn(C)c1)C(=O)C1CCC(=O)N(CC2CCCCC2)C1 (configuration not stated)	0	-6	1	-1	0	66*	-9	-1%
COCCn1nnnc1C(c1ccc(OC)cc1OC)N1CCN(c2ccccc2)CC1 (configuration not stated)	23	-17	-1	0	0	4	.	.
C#CCN(Cc1ccc(OC)cc1)S(=O)(=O)C=C	.	.	.	.	-1	.	.	.
CCOc1cc(/C=C/C(=O)Nc2ccc(C(=O)NCCN(CC)CC)cc2)ccc1OCC(C)C	8	2	0	?	0	42*	2	1%
O=C(Nc1cccc(S(=O)(=O)N2CCCC2)c1)c1cccc(S(=O)(=O)N2CCOCC2)c1	-17	20	29	21	-1	-5	4	2%
CSc1nnc(N2C(=O)C(O)=C(C(=O)c3ccco3)C2c2ccccc2F)s1 (configuration not stated)	-18	6	23	18	12	3	.	.
Cc1ccc(NC(=O)C2CC(=O)n3c(nc4ccccc43)N2)cc1Cl (configuration not stated)	24	36	1	0	2	45*	-2	2%
N#C/C(=C\c1ccc(N2CCOCC2)o1)C(=O)Nc1ccc(O)cc1	7	12	17	0	17	2	.	.
Cc1ccc(CNC(=O)c2cccc3c2C(=O)c2ccc(N4CCCCC4)cc2S3(=O)=O)cc1	1	-7	36*	14	50*	12	-6	21µM*
CN1CCS/C1=C/C=C1\SC(=S)N(CC(=O)O)C1=O	-14	22	27	17	12	-3	4	21µM*
Cc1ccc2oc(-c3ccc(C)c(NC(=O)COc4ccc(Cl)cc4C)c3)nc2c1	.	.	.	.	0	.	.	.
CC1(C)CC(=O)C(C=Nc2ccc(C(=O)c3ccccc3)cc2N=CC2=C(O)CC(C)(C)CC2=O)=C(O)C1	-10	1	27	24	23	-3	-4	2%
CCOc1ccc(OCC(=O)NCCS(=O)(=O)N2CCN(c3ccc(OC)cc3)CC2)cc1	.	8	0	.	1	0	.	.
